Data on 89 compounds can be found in PubChem BioAssay AID2013 (Sanford-Burnham Center for Chemical Genomics, 2009).

SMILES strings stand for the structures. Screen size: about 290,000 compounds; about 370 (0.13%) were called active. Many of the other results were omitted from the sample, so actives are more common in it than they were. Measured potencies and affinities stand elsewhere. Unmarked numbers belong to inactive results.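 Rule for the calls: active = spots per cell inhibited over 60%, with over 100 cells counted and total cytoplasm intensity under 500,000; inconclusive = wells with under 100 cells, flagged as likely toxic; inactive = the rest.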

Sequence of G-protein coupled receptor 55 (Homo sapiens) (Q9Y2T6 whole entry, looked up): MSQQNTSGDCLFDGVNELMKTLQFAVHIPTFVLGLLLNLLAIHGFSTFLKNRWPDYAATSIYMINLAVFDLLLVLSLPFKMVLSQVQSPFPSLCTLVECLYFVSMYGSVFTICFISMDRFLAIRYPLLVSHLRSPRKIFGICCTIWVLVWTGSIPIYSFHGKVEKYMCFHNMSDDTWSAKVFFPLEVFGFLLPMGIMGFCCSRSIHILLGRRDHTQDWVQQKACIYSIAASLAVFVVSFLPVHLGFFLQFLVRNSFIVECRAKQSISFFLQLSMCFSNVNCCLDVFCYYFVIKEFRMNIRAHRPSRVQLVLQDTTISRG

The experiment addresses G-protein coupled receptor 55 (Homo sapiens) (UniProt Q9Y2T6). Nature of the experiment: GPR55 antagonists blocking LPI-driven arrestin recruitment, primary screen, imaging, U2OS, beta-arrestin-GFP, LPI agonist (AID 2013).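 Note: U2OS cells stably carrying GPR55 and arrestin-GFP stimulated by 5 µM LPI near EC80; imaged beta-arrestin-GFP aggregate spots per cell after agonist stimulation; plate controls were LPI-stimulated DMSO wells for no effect and DMSO wells without LPI for full effect.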 The settings on record: U2OS GPR55 beta-arrestin-GFP translocation imaging, LPI antagonism; at 10 µM; active compounds read high.
As to `COc1cc(/C=N/OCC(=O)NC2CCCCC2C)ccc1OCc1ccc(Cl)cc1` (centres undefined), the inhibition was -3.5%. For the compound `COC(=O)c1c(C(C)=O)c(C)n(C)c1C`, the inhibition was 9.9%.

As for `O=C1Nc2ccccc2N(O)N1c1ccc(S(=O)(=O)N2CCCCCC2)cc1`, the inhibition is 7.8%. In the case of `CCN1CCCC1CN(Cc1cc2ccc(C)cc2[nH]c1=O)C(=S)Nc1ccc(F)cc1` (centres undefined), the inhibition is 23.5%. With `Cc1cccc(C2(c3cccc(C)c3)OC(=O)c3ccccc32)c1` the figure was 10.5%. `O=C(NC(=S)Nc1ccccc1N1CCOCC1)c1ccccc1F`: the inhibition was 16.2%. The figure for `O=C(NC12CC3CC(CC(C3)C1)C2)c1ccc(-c2ccccc2Cl)o1` is -9.4%.

For `C=C1C(=O)O[C@H]2C[C@]3(C)C([C@@H](OC(=O)/C(C)=C/C)[C@H]12)[C@](C)(O)CC[C@H]3O` (some centres undefined), the inhibition is 10.2%. The figure for `CC(=O)O[C@@H]1[C@H]2[C@@H](C[C@@H](C)[C@@H]3C=CC(=O)[C@@]13C)OC(=O)[C@@H]2C` is -2%; for `CC(=O)N(C1CC(C)C(C#N)(C#N)C1(C#N)C#N)N(C)C` (centres undefined) it is 7.5%; for `CC(=O)O[C@@H]1[C@H]2[C@@H](C[C@@H](C)[C@@H]3CCC(=O)[C@@]13C)OC(=O)[C@@H]2C` it is 6.6%. The figure for `CCN(CC)S(=O)(=O)c1ccc(N2CCOCC2)c(NC(=O)COc2ccccc2C#N)c1` is -13.6%. The figure for `O=C1/C(=C/c2ccccc2)SC(=S)N1C1CCS(=O)(=O)C1` (centres undefined) is 9.4%. Turning to `O=C1C(=O)c2ccc(-c3ccccc3)cc2-c2ccccc21`, the inhibition was -5.5%.

`S=c1[nH]nc(CCc2ccc(Cl)cc2)o1`: the inhibition is 9.7%.

On to `Cc1cc(NC(=O)c2ccc([N+](=O)[O-])cc2)n(CCC#N)n1`, for which the inhibition is 4.7%.

Turning to `COC(=O)c1cnc(SCC(=O)c2ccccc2)n1C`, the inhibition was 2%. With `CN(C)c1ccc(/C=C/c2ccc3ccccc3[n+]2C)cc1` the figure was 5.6%. Turning to `COc1cccc(C(=O)Nc2cc(C(=O)NCc3ccc(C)cc3)ccc2N2CCC3(CC2)CC(c2ccccc2)=NO3)c1`, the inhibition is 10.8%. With `COc1ccc(NC(=O)/C(Cl)=C(/Cl)S(=O)(=O)Cc2ccc(C)cc2)cn1` the figure was -0.1%; with `CC1(c2cc([N+](=O)[O-])cc([N+](=O)[O-])c2)CC(C)(C)N(C(=O)c2ccccc2)c2ccccc21` (centres undefined), -0.2%; with `COCCNC(=O)c1cccc2c1-c1ccccc1C2=O`, 4%.

As for `N#C/C(=C\c1ccccc1Br)C(=O)NC1CC1`, the inhibition was -17.2%. With `CCOC(=O)/C(C#N)=C\c1cccnc1` the figure was 0.9%. For the compound `O=C(NCC(=O)N(c1ccccc1)C(C(=O)NCC1CCCO1)c1ccccc1)c1ccco1` (centres undefined), the inhibition is -16.3%. The figure for `Cc1ccc(NS(=O)(=O)c2cc(C(=O)O)ccc2Cl)cc1` is 5.6%; for `O=C1NN(c2ccccc2)C(=O)/C1=C\c1ccccc1OCC(=O)N1CCOCC1` it is 4.6%; for `O=S(=O)(/N=C/N1CCOCC1)c1ccc(Cl)cc1` it is 8.2%. With `COc1cc(/C=C(\C#N)C(N)=O)ccc1OS(=O)(=O)c1ccc(C)cc1` the figure was 28.6%.

For the compound `CCN1CCN(CCNC(=O)c2ccc3c(c2)N(Cc2ccc(F)cc2)C(=O)/C(=C/c2ccccc2)S3)CC1`, the inhibition was 70.3% (active). The figure for `CC1(c2ccc([N+](=O)[O-])cc2)CC(C)(C)N(C(=O)c2ccccc2)c2ccccc21` (centres undefined) is 11.2%; for `O=C(CN1CCN(C(=O)c2ccco2)CC1)Nc1ccc(F)cc1F` it is 10.4%. The figure for `CCOC(=O)C(C)(C)N(Cc1cccc(C)c1)S(=O)(=O)c1cccc([N+](=O)[O-])c1` is 9.3%; for `COc1ccc(C(=O)NNC(=O)c2cccc(F)c2)cc1` it is -5.9%. As to `CC(C)CCNC(=O)C1CC(=O)N(CCc2ccccc2)C1` (centres undefined), the inhibition was 3.2%. With `O=C(O)Cc1cc(I)c(Oc2ccc(O)c(I)c2)c(I)c1` the figure was 6.9%; with `Cc1nc(N2CCN(S(=O)(=O)c3ccccc3)CC2)c2c3c(sc2n1)CC(C)CC3` (centres undefined), 14.2%; with `Cc1cc(-c2ccccc2)c2c(=O)n(-c3ccccc3)[nH]c2n1`, -8.8%. With `O=C(COC(=O)CCC(=O)c1cccs1)NC(=O)c1ccc(OC(F)F)cc1`, the inhibition is 6.3%. With `COc1cc(NS(=O)(=O)c2ccc(Nc3nc(-c4cccc([N+](=O)[O-])c4)cs3)cc2)nc(OC)n1` the figure was 0.2%; with `COc1ccc2cc(C(=O)N/N=C/c3sc4ccccc4c3O)ccc2c1`, 4.9%; with `COc1cc2c(cc1OC)-c1nc3ccccc3c(=O)n1C(C)(C)C2`, 4.8%.

As to `CC(C)CNC(=S)N1CCC(c2nc(-c3ccc(F)cc3)no2)CC1`, the inhibition was 6.8%. With `COCCN=C1N[C@@H](c2cccc(C(F)(F)F)c2)C(C(=O)OC)=C(C)N1Cc1ccccc1` the figure was 31.8%; with `CCOC(=O)c1c(NC(=O)c2ccc(Cl)s2)sc(C)c1C`, 1.6%; with `Cc1nc2c(oc3ccc(Cl)cc32)c(=O)[nH]1`, -10.2%. The figure for `Cc1cc(CSc2ccccc2)ccc1NC(=O)COc1ccccc1C` is 5.6%; for `Cc1ccc(-c2nn(-c3ccccc3)c3[nH]c(=O)c(CNCc4ccccc4)cc23)cc1` it is 11.1%; for `O=S1(=O)CCC(NC(=S)SCc2ccccc2Br)C1` (centres undefined) it is 8.1%. The figure for `COc1ccc(CNS(=O)(=O)c2ccc3c(c2)CCN3C(=O)C2CC2)cc1` is 5.8%; for `COc1ccc(C(C)=O)cc1CSc1nnc(Nc2ccc(C)cc2C)s1` it is 1.3%.

On to `CC(C)C[C@H](NC(=O)c1[nH]cnc1C(=O)Nc1ccc(CNC(=O)OC(C)(C)C)cc1)C(=O)OCc1ccccc1`, for which the inhibition is 7%. Consider `Oc1ccccc1N=Nc1nc(-c2ccccc2)c(-c2ccccc2)[nH]1`, for which the inhibition is 15.7%. `O=[N+]([O-])c1ccc(S(=O)(=O)NCCN2CCOCC2)cc1`: the inhibition was 11.3%. The figure for `COc1ccc(C2CCCN2CC(O)COc2ccccc2C(C)C)cc1` (centres undefined) is 5.6%. With `CC(C)(C)n1nnnc1C(c1cccs1)N(Cc1cccnc1)CC1CCCO1` (centres undefined) the figure was 4.3%. Take `c1ccc2c(c1)OCC(c1csc3ncnc(N4CCCCC4)c13)O2` (centres undefined): the inhibition was 6%.

As for `Cc1ccc(CNC(=O)c2nnn(CC(=O)Nc3cccc(C)c3C)c2N)cc1`, the inhibition was 18.1%. With `CC(C)Nc1nc(Cl)nc(NCCOc2ccccc2)n1` the figure was 1.4%; with `CCNc1nc2nc3ccc(C)cn3c(=O)c2cc1C(=O)NCC1CCCO1` (centres undefined), 7.3%. With `Cc1cc(C)nc(Nc2n[nH]c(-c3ccccc3Cl)n2)n1` the figure was 0.2%; with `COc1ccc(C2c3sc(=O)[nH]c3SC3C4CCC(C4)C23)cc1OC` (centres undefined), 4.6%.

For `CCCCNC(=O)N1c2ccccc2CC1C` (centres undefined), the inhibition is 7.4%.

Consider `COCCCn1c(=S)[nH]c2sc3c(c2c1=O)CCCS3`, for which the inhibition is -0.4%. Turning to `O=C(Nc1ccnc(=O)[nH]1)c1sc2ccccc2c1Cl`, the inhibition is 5.4%. Consider `CCOc1cccc(OCCNC2CCCC2)c1`, for which the inhibition is -14.7%. The figure for `CCc1ccc2c(c1)cc(CN(C(=S)Nc1ccccc1C)C1CC1)c1nnnn12` is -0.7%; for `Cc1nc(COc2ccc(C(=O)Nc3ccccc3N3CCOCC3)cc2)cs1` it is 2.8%; for `COc1ccc(/C=C/C(=O)NCc2ccccn2)cc1OC` it is -3%. With `O=C(N/C=C/c1ccc(Cl)cc1)NCc1ccc(Cl)cc1` the figure was 9%. With `CC1=NOC(=O)/C1=C/c1ccc(-c2ccc(Cl)cc2)o1` the figure was 7.3%. For `Cc1ccccc1NC(=O)Nc1cc(S(N)(=O)=O)ccc1C`, the inhibition is -2.7%. With `OC(CNCCc1ccc(C(F)(F)F)cc1)COc1ccc2ccccc2c1` (centres undefined) the figure was 30.5%. The figure for `Cc1cc(C)cc(Oc2cc(NC(=O)c3cn(C)nc3C)cc([N+](=O)[O-])c2)c1` is -5.3%; for `CCc1nnc(NS(=O)(=O)c2ccc(NC(=O)Nc3ccc(OC)cc3)cc2)s1` it is -0.7%. With `COc1ccc(-c2csc(Nc3ccc(S(=O)(=O)Nc4cc(C)on4)cc3)n2)cc1` the figure was 5.4%; with `S=C(Nc1ccccc1Oc1ccccc1)Nc1cccc(Cl)c1Cl`, -5.2%. Consider `Cc1cc(/C=C2\SC(N)=NC2=O)c(C)n1-c1ccccc1`, for which the inhibition is -9.3%. The figure for `CCN(Cc1ccccc1)S(=O)(=O)c1ccc(F)cc1` is 15.1%; for `CC/C(=N/N=C(\CC)c1ccccc1)c1ccccc1` it is 20.4%; for `CCCCCn1c(CNC(C)=O)nc2ccccc21` it is 2.6%.

With `CSc1nc2ccc(S(=O)(=O)N3CCCCC3)cc2s1`, the inhibition was 10.7%. The figure for `COc1cc(NC(=O)CN2C(=O)CN(C)C2=O)c(C)cc1[N+](=O)[O-]` is 10.3%; for `CCCCCCCCOC(=O)c1c(CSC(=N)N)n(C)c2cc(Br)c(OC(C)=O)cc12` it is 23.7%; for `O=C(N/N=C\c1ccncc1)c1ccc(Br)s1` it is -6.3%.

Consider `CCOC(=O)CC(NC(=O)CCS(=O)(=O)c1ccc2c(c1)n(C)c(=O)c(=O)n2C)c1ccc(C)cc1` (centres undefined), for which the inhibition was 10.2%. With `O=C(N1CCCCC1)C1(c2ccccc2)CCCCC1` the figure was 4.3%. The figure for `COC(=O)C1=CN(C(C)C)C=C(C(=O)OC)C1c1cc(Br)c(OC)c(OC)c1` is 0.5%; for `COc1cccc(N2CCN(c3ncnc4c3[nH]c3ccccc34)CC2C)c1` (centres undefined) it is 33%.
